Experimental data: PubChem BioAssay (NCATS)
Records with an inconclusive call do not appear. Calls of active or inactive are those of the source. Calls follow the shape of the dose curve; as a rule, active = well fitted curve in the direction sought with a large enough effect; inconclusive = small, poorly fitted or top-dose-only effect, or another doubt; inactive = no such curve, though single readings can be large; an effect the other way counts as inactive or inconclusive.

Key:
[1] = target: Luciferin 4-monooxygenase (Photinus pyralis) (UniProt P08659); assay: Firefly luciferase counterscreen qHTS: Assay Interference Panel against the NCATS CANVASS Library (AID 1347363); also: series mostly up to about 57 µM
Sequence of Luciferin 4-monooxygenase (Photinus pyralis) (P08659 whole entry, looked up): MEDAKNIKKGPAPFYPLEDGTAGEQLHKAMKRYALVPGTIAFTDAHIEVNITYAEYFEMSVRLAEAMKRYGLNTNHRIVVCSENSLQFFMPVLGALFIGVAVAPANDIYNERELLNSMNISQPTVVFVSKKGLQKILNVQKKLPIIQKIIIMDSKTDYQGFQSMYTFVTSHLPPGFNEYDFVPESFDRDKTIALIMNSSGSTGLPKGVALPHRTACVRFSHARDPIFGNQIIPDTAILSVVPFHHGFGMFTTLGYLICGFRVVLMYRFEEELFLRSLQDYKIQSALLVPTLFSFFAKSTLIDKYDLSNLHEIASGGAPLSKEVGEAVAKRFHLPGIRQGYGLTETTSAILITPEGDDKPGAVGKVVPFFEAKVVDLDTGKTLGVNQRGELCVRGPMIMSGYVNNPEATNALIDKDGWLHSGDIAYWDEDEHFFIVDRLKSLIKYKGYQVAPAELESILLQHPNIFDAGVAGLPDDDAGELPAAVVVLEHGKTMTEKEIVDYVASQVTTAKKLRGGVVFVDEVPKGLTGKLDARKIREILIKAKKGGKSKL
Summary of the method: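 Purified P. pyralis luciferase (0.04 ug/mL, 4x reagent) added to Tris-acetate buffer with 0.013 mM D-luciferin, 0.013 mM ATP and 13.3 mM Mg-acetate; compounds preincubated 15 min, then luminescence read after 5 min, RT.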

[2] = KB-8-5-11 Cancer Cell Toxicity qHTS against the NCATS CANVASS Library (AID 1347364); also: nearly all actives have a fitted effect of over 75% in size
Summary of the method: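 Natural products were titrated in 11 points onto KB-8-5-11 cells, 500 per well, and cytotoxicity was scored from CellTiter-Glo luminescence after 72 hr culture.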

[3] = SDT Cancer Cell Toxicity qHTS against the NCATS CANVASS Library (AID 1347365);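 also: SDT canine glioma cells 500 per well in 1536 well plates; series mostly up to about 46 µM; nearly all actives have a fitted effect of over 60% in size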
Summary of the method: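 Dispense 500 SDT cells per well; pin-transfer compounds; incubate 72 hr at 37C, 5% CO2, 95% RH; add CellTiterGlo and read luminescence.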

[4] = KB-3-1 Cancer Cell Toxicity qHTS against the NCATS CANVASS Library (AID 1347366); also: series mostly up to about 46 µM; nearly all actives have a fitted effect of over 75% in size
Summary of the method: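 KB-3-1 cells (500 cells/well) in DMEM + 10% FBS were treated with compounds for 72 hr at 37C, 5% CO2. Viability was read as CellTiter-Glo luminescence after 10 minutes at room temperature.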

[5] = qHTS for ATAD5 Agonist screened against the NCATS CANVASS Library (AID 1347367);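 also: luciferase reporter driven by ATAD5 which rises upon DNA damage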
Summary of the method: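 HEK293T cells stably carrying an ATAD5-controlled luciferase reporter (2000 cells/well) attached for 5 hr, then received compounds in an 11-point series for 16hr at 37C. Luminescence was read after a 30 min room-temperature reagent step.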

[6] = G06 Cancer Cell Toxicity qHTS against the NCATS CANVASS Library (AID 1347368); also: series mostly up to about 46 µM; nearly all actives have a fitted effect of over 60% in size
Summary of the method: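 Cytotoxicity toward canine glioma G06 cells is scored from cellular ATP via luminescence after 72 hr compound exposure at 500 cells/well.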

[7] = MCF7 Cancer Cell Toxicity qHTS against the NCATS CANVASS Library (AID 1347369)
Summary of the method: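 MCF7, 500 cells/well; cpds 11-pt qHTS; 72 hr, 37C/5% CO2; CellTiterGlo ATP luminescence.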

[8] = qHTS for ATAD5 Antagonist screened against the NCATS CANVASS Library (AID 1347370);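 also: HEK293T cells carrying an ATAD5 luciferase reporter co-treated with 10 µM 5-fluorouridine; series mostly up to about 46 µM; nearly all actives have a fitted effect of over 65% in size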
Summary of the method: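 HEK293T cells with a stably integrated ATAD5-controlled luciferase reporter were exposed to compounds (11-pt) alongside 10 uM 5-fluorouridine as ATAD5 stabilizer for 16hr at 37C. Viability was read by CellTiter-Fluor fluorescence, then ATAD5 by luminescence.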

[9] = J3T Cancer Cell Toxicity qHTS against the NCATS CANVASS Library (AID 1347371);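 also: J3T is a canine glioma cancer cell line seeded at 500 cells per well; series mostly up to about 46 µM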
Summary of the method: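 Viability of the J3T glioma line from dog is scored by ATP luminescence after a 72 hr incubation with natural products.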

[10] = target: Nuclear receptor subfamily 1 group I member 3 (Homo sapiens) (UniProt Q14994); assay: qHTS for Constitutive Androstane Receptor (CAR) Antagonist screened against the NCATS CANVASS Library (AID 1347372);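 also: cells stimulated with 50 nM CITCO agonist so inhibition reflects antagonism; series mostly up to about 46 µM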
Sequence of Nuclear receptor subfamily 1 group I member 3 (Homo sapiens) (Q14994 whole entry, looked up): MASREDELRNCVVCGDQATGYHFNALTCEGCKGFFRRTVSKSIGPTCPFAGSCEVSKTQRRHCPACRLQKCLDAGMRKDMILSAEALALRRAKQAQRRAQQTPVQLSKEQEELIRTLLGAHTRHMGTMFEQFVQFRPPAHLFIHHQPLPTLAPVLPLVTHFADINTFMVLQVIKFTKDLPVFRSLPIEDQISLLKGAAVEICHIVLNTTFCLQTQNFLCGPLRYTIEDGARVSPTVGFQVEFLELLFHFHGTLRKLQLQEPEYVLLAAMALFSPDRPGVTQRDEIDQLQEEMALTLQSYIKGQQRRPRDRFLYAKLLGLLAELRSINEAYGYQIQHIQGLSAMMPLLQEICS
Summary of the method: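 HepG2 cells stably carrying hCAR and CYP2B6-2.2kb luciferase reporter, 2500 cells/well, compound with 50 nM CITCO agonist for 24hr at 37C. ONE-Glo luminescence measured CAR activity; CellTiter-Fluor read viability.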

[11] = target: Nuclear receptor subfamily 1 group I member 3 (Homo sapiens) (UniProt Q14994); assay: qHTS for Constitutive Androstane Receptor (CAR) Agonist screened against the NCATS CANVASS Library (AID 1347373);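 also: every well also contained 1.5 µM PK11195 alongside the test compound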
Summary of the method: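 CAR agonism is scored as CYP2B6-promoter luciferase induction in a double-stable transfected HepG2 line, where 1.5uM PK11195 is included in each well. Compounds were tested over a 24hr exposure.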

[12] = qHTS for Hypoxia signaling pathway (HIF-1) antagonists against the NCATS CANVASS Library (AID 1347374);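 also: HRE-bla ME-180 cells stimulated with cobalt chloride to stabilize HIF-1alpha; series mostly up to about 38 µM; nearly all actives have a fitted effect of over 60% in size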
Summary of the method: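 HRE-bla ME-180 cells (2,000/well, 0.5% dialyzed FBS) were pre-incubated 5 h, then given an 11-point compound series plus CoCl2 (60 uM solution as added) for 17 h at 37C. CCF4 β-lactamase read (ex 405, em 460/530 nm) after 2 h at RT.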

[13] = qHTS for Hypoxia signaling pathway (HIF-1) agonists against the NCATS CANVASS Library (AID 1347375)
Summary of the method: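 Inducers of HIF-1 signaling were detected in ME-180 cells bearing an HRE-driven beta-lactamase reporter after 17 h compound exposure. Activity came from CCF4-AM FRET emission ratio (460/530 nm) in qHTS format.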

[14] = qHTS for H2AX Agonists against the NCATS CANVASS Library (AID 1347378)
Summary of the method: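 CHO-K1 cells were plated overnight at 37C, then exposed to compounds (concentration series, 0.76% DMSO final) for 3 hr at 37C. Lysates received Eu-cryptate anti-pH2AX (S139) and d2 anti-H2AX antibodies; after 24 hr at room temperature, TR-FRET 665/620 nm ratio was read.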

[15] = qHTS for Inflammasome Signaling Inhibitors: IL-1-beta AlphaLISA screen against the NCATS CANVASS Library (AID 1347379);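 also: human THP-1 cells primed with LPS then triggered with ATP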
Summary of the method: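 Human THP-1 cells were pretreated 1 hr at 37 °C with compounds (up to 57.5 uM final), then stimulated with LPS (250 ng/mL final) and ATP (1.25 mM final). Secreted IL-1B was read by AlphaLISA after 16 hr.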

[16] = Inflammasome Signaling qHTS Counterscreen: IL-1-beta AlphaLISA counterscreen against the NCATS CANVASS Library (AID 1347381);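 also: cell-free check with purified IL-1β in medium and no THP-1 cells; series mostly up to about 57 µM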
Summary of the method: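 To flag interference with the AlphaLISA read-out, a known amount of purified IL-1-beta (4 pg) replaced cell supernatant. Detection used anti-IL-1-beta acceptor beads, biotinylated antibody and streptavidin donor beads at room temperature.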

[17] = Cytotoxicity qHTS for assessment of Hepg2 cells membrane integrity screened against the NCATS CANVASS Library (AID 1347387)
Summary of the method: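 Fluorescence proportional to lysed-cell number, from LDH leaking out of HepG2 cells exposed 5 hr at 37C to 0.59 nM - 46 uM compound (11-point qHTS), is measured after 10 min with CytoTox-ONE.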

[18] = qHTS for Activators of p53 Stress Response Pathway screened against the NCATS CANVASS Library (AID 1347388)
Summary of the method: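 p53RE-bla HCT-116 cells (4000/well) were pre-incubated for 5 h, then treated with compound (11 points) for 16 h at 37C. After 2 h with CCF4, the 460/530 nm ratio gave reporter activation; CellTiter-Glo measured viability.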

[19] = qHTS assay for small molecule disruptors of mitochondrial membrane potential screened against the NCATS CANVASS Library (AID 1347389); also: series mostly up to about 46 µM; nearly all actives have a fitted effect of over 60% in size
Summary of the method: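 Compounds tested in 11-point qHTS series on HepG2 cells for 1 hr; membrane-potential dye added for 30 min at 37C. Lower red-to-green ratio indicates loss of potential.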

[20] = qHTS for activators of Nrf2/ARE signaling pathway screened against the NCATS CANVASS Library (AID 1347391); also: nearly all actives have a fitted effect of over 60% in size
Summary of the method: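 Cells carrying an ARE-driven beta-lactamase reporter (HepG2 background) are dosed for 16 h, then stained with CCF4. Cell viability in the same wells is measured by CellTiter-Glo luminescence.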

[21] = Vero-766 cells viability qHTS against the NCATS CANVASS Library: Counterscreen for Zika virus inhibition assay (AID 1347394)
Summary of the method: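 Uninfected Vero 766 (African green monkey) cells, 1000/well, attached overnight, then exposed 72 h at 37C to compounds (11-point qHTS). Viability read by CellTiter-Glo luminescence; media-only wells served as 100% inhibition.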

[22] = qHTS for inhibitors of Wild type Zika virus screened against the NCATS CANVASS Library (AID 1347396);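 also: ATP luminescence of surviving cells so rescue from viral cell killing; series mostly up to about 46 µM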
Summary of the method: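 Vero 766 cells, 1000/well, o/n attach; cpds pin-transferred (11-pt qHTS); WT Zika added; 72 h, 37C, 5% CO2; CellTiter Glo lumi. Uninfected + vehicle = 100% inhibition.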

Measured: Potency

O=C(OC1Cc2c(O)cc(O)cc2OC1c1cc(O)c(O)c(O)c1)c1cc(O)c(O)c(O)c1 (configuration not stated)
inactive: all assays above
